Measurements reported in the supplement of paper PMC6555819.

Columns and labels:
Assay in all cases: PBM binding z-score (relative to random genomic background probes); higher = stronger binding; sequences stand for … in GC…GCGATTGACAGCGTAGAATGAAGG
[1] = tested on: RARb homodimer (NR concentration 270 nM)
Outline: (§1)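 Custom Agilent 4×180K protein-binding microarrays carried double-stranded probes, each with a 34-nt variable region. These regions held direct-repeat seeds, single-nucleotide variants, half-site ablations and random human genomic background sequences. Ligand-free nuclear receptor dimers were incubated on the arrays for 1 h, antibodies against each partner (one per run) detected binding, and scanned fluorescence was regression-normalized. Binding z-scores take the random background probes as reference.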

[2] = tested on: RARg:RXRa (NR concentration 270 nM, RXRa partner concentration 90 nM)
Outline: as §1

[3] = tested on: RARg homodimer (NR concentration 270 nM)
Outline: as §1

[4] = tested on: RXRa DBDmut IVT, anti-RXR (DBD mutation: RXRa K156A/R161A, NR concentration 90 nM)
Outline: as §1

[5] = tested on: RXRa homodimer (NR concentration 180 nM)
Outline: as §1

[6] = tested on: THRa:RXRa (NR concentration 90 nM, RXRa partner concentration 90 nM)
Outline: as §1

[7] = tested on: THRa homodimer (NR concentration 90 nM)
Outline: as §1

[8] = tested on: VDR homodimer (NR concentration 270 nM)
Outline: as §1

Sequence	PBM binding z-score [1]	PBM binding z-score [2]	PBM binding z-score [3]	PBM binding z-score [4]	PBM binding z-score [5]	PBM binding z-score [6]	PBM binding z-score [7]	PBM binding z-score [8]
GCTCGGAGGACAAGGGCAGAGCTTTGTCCGTAGA	0.567	-0.153	0.628	-0.927	-0.428	0.387	-0.399	-0.558
ATATGTAGGTTAAGGGTCATTGAGGTTGGTTCGC	4.17	4.87	3.36	1.89	6.28	3.55	2.06	4.8
CATTACGGGTCACGAGGTTATAGCACGACGAGCG	4.22	6.35	5.8	2.21	8.02	3.82	1.56	2.52
GGAATGAGGGCATTCGAGTTGATAGCATGGCGAT	0.662	1.15	1.22	3.43	0.995	3.3	0.191	3.8
GCAAATAGGTAATACAAGGTGAAAGTCCGATTGT	0.898	0.546	0.597	0.463	0.951	4.22	0.778	-0.442
ATCGGAAGGTCGAAGGTGAGTATACCCACCCGAA	1.44	2.82	2.27	0.152	3.19	1.4	-0.0912	0.449
TCTGCTAGGTCAAAGATGGTCAGCTAATCTGCTA	3.04	3.65	4.3	1.31	2.65	3.05	0.196	-0.234
TCTTGTAGATCAACAGGAGGTTAGGAAAGATCGA	0.164	0.361	0.196	0.233	0.348	0.437	-0.828	-0.458
CGTCCAAAGTCAGCAGGTCAGTGAAAGCGACGTG	2.43	1.31	1.5	0.597	0.851	1.05	0.291	0.0938
CGTCAAAGTTCAAGGTAACCTAACAGAAAGCAGC	4.17	5.43	6.2	4.3	4.71	3.19	1.38	2.84
GCAGACAGGTGAAACGCAGGTAACTCAGGGTGGC	0.13	0.712	0.0344	-0.777	0.519	1.42	-0.615	-0.666
ATCTCTAGGTAACCAAGTTCAGTGACTGCCGAAC	1.39	0.744	0.871	1.24	0.577	1.46	1.03	2.9
CATGCTAGGTCAATGGTCAGCTAAAGCAGCTCGC	3.11	3.81	4.43	1.63	2.29	2.38	0.438	0.0964
TGTCAAAGTTCAAAGGTAACGGAAGTATCCACAC	3.76	6.56	5.94	4.29	7.52	2.99	0.158	4.06
CTTGCTAGGTCATGGTCAGCTAATCTACAGTATG	3.07	3.94	4.57	1.95	2.77	2.96	1.27	0.195
CCTACTGGGCCAAGGTCATTGTTCAGTCAAAGCA	3.27	3.46	2.71	1.59	2.91	3.45	2.72	3.17
CCTCGGAGGACAATAGGAGGTCAGAGCTGCCAGA	3.18	2.71	2.63	-0.00493	1.64	2.43	0.711	0.843
TCATATAGGTAATACAGGTGAAAGACGGCATCTA	0.66	0.945	0.86	1.52	1.38	0.85	0.434	0.471
ATACCAAGCTGATCGTGAGGTCGTTGATACTAAC	1.07	0.355	0.15	0.629	0.837	2.12	1.76	2.35
CCTAATTGGTCAGGAGGTCACACACCGGATATGA	4.46	4.97	4.47	1.33	4.88	3.69	2.45	2.62
TGAATGAGGTCATAAGATCAGGGAACGTTGCAAA	3.34	5.65	5	3.74	5.88	3.85	2.43	3.77
ATCTCTAGGTAACAAGTTCAGAGAAAGAGAGGAC	1.98	1.45	1.32	0.95	1.04	1.49	0.815	2.72
GCTTGTAGATCAAGGTTAGGAAAGACTAAGCTAA	-0.185	-0.139	-0.0948	-0.199	0.0572	0.576	-0.327	-0.0771
CGTCCAAGGTCAAACGTCAGTGAAGAGATGACGG	3.94	6.09	6.4	3.98	6.29	3.76	2.1	3.22
ATCGCTAGGTAAGACTCAGTTCAGTGAAGAACGC	-0.147	-0.35	-0.262	-0.408	-0.428	0.249	-0.192	0.334
CGAACGAGGGCATGAGTTGATAGCGAATGCCGAT	0.689	1.25	1.69	2.41	1.09	1.09	-0.229	1.5
TGTTGTAGATCAATAGAGGTTAAGAAAGTGCGCT	1.3	1.06	0.973	-0.255	1.25	2.39	-0.0243	0.759
ATCTCTAGGTAACAAGTACAGTGAAAGAGAGGAC	0.631	0.905	0.824	-0.118	0.349	1.12	0.739	0.41
